Reference: PubChem BioAssay (NCATS)
Records with an inconclusive call do not appear. Calls of active or inactive are those of the source. Calls come from the whole dose curve; as a rule, active = well fitted curve in the direction sought with a large enough effect; inconclusive = small, poorly fitted or top-dose-only effect, or another doubt; inactive = no such curve, though single readings can be large; an effect the other way counts as inactive or inconclusive.

Tests used:
[1] = qHTS to identify inhibitors of the type 1 interferon - major histocompatibility complex class I in skeletal muscle: primary screen against the NCATS LOPAC collection (AID 1347405);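 note: lytic HiBiT luminescence reporting HLA-B protein level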
Method in brief: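 Cells: C25cl48 human myoblasts, HiBiT-tagged HLA-B*08:01, stimulated with IFN-beta 4.0 ng/ml. Compounds are titrated 1:4.3 over 7 points from 46 uM final and incubated 24 hrs; endogenous MHC class I is quantified by HiBiT lytic luminescence.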

[2] = qHTS to identify inhibitors of the type 1 interferon - major histocompatibility complex class I in skeletal muscle: primary screen against the NCATS Pharmaceutical Collection (AID 1347407);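 note: luminescence of HiBiT knocked into endogenous HLA-B as interferon-induced MHC class I level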
Method in brief: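 Immortalized human myoblasts (C25cl48) with HiBiT knocked into endogenous HLA-B*08:01 were stimulated with 4.0 ng/ml IFN-beta and treated with compounds ([…] top 46 uM) for 24 hrs at 37 C. HiBiT lytic luminescence read.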

[3] = qHTS for inhibitors of adenylyl cyclases using a fission yeast platform: a pilot screen against the NCATS LOPAC library (AID 1347410)
Method in brief: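 S. pombe CHP2027 (AC9-GNAS-PDE4D2) carrying PKA-repressed fbp1-GFP, incubated 18 h at 30C in EMM with LOPAC compounds at up to 57 uM. GFP gain-of-signal read by laser scanning cytometry; DMSO negative control.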

[4] = qHTS to identify inhibitors of the type 1 interferon - major histocompatibility complex class I in skeletal muscle: primary screen against the NCATS Mechanism Interrogation Plate v5.0 (MIPE) Libary (AID 1347411); note: nearly all actives have a fitted effect of over 65% in size
Method in brief: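 Cells were genome-edited human myoblasts carrying a HiBit tag on endogenous HLA-B. They were treated with IFN-beta (4.0 ng/ml) and titrated compounds (top 46 uM) for 24 hrs before lytic HiBiT detection.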

[5] = target: Protein phosphatase 1D (Homo sapiens) (UniProt O15297); assay: RapidFire Mass Spectrometry qHTS Assay for Modulators of WT P53-Induced Phosphatase 1 (WIP1) (AID 1347424);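 note: amount of dephosphorylated VEPPL-S-QETFS peptide product formed by WIP1; series mostly up to about 63 µM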
Method in brief: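 10 nM WIP1 + cpd, 1 h RT; + 2 uM VEPPL-pS-QETFS, 5 min RT; stop 0.5% formic acid; labelled product standard 1 uM; RapidFire MS. Buffer 50 mM Tris pH 7.5, 30 mM MgCl2, 1 mM TCEP.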

[6] = target: Protein phosphatase 1D (Homo sapiens) (UniProt O15297); assay: Rhodamine-PBP qHTS Assay for Modulators of WT P53-Induced Phosphatase 1 (WIP1) (AID 1347425)
Method in brief: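 WIP1 (5 nM final) was preincubated with compound for 1 hour at room temperature. It then dephosphorylated 10 uM VEPPL-pS-QETFS peptide in Tris-HCl pH 7.5 with 30 mM MgCl2. Released Pi was detected by 10 uM Rh-PBP fluorescence (ex 525/em 598 nm) read at 1-min intervals for 11 min, as delta f1 - f0.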

[7] = Validation qHTS assay for inhibitors of Activation Induced Cytidine Deaminase (AID): UDG Counterscreen signal (AID 1347427)
Method in brief: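 Counterscreen read of UDG activity (2 U/mL, 4/3x) in the FRET deamination format with AID (1 uM, 4/3x), DJC20/DJC23 substrates (250 nM, 4x), 4 h at room temperature. NaOH stop, fluorescence at 560 ex/665 em.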

[8] = target: Single-stranded DNA cytosine deaminase (Homo sapiens) (UniProt Q9GZX7); assay: Validation qHTS assay for inhibitors of Activation Induced Cytidine Deaminase (AID): AID signal (AID 1347429)
Method in brief: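 In this coupled qHTS, AID deaminates a FRET-labelled ssDNA substrate in the presence of UDG over 4 hr at room temperature. Compounds span up to 114 uM final.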

[9] = Primary qHTS for inhibitors of La Crosse Virus (LACV) - induced cell death in SH-SY5Y cells (AID 1508616);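 note: top concentration of the series differs between compounds; higher means more rescue of cells from virus-induced death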
Method in brief: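 Readout was luminescence from ATPLite 1step added after a 6-day LACV infection (0.01 MOI) of SH-SY5Y cells that had received pin-transferred compound 24 hr after seeding.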

[10] = target: Calcium and integrin-binding protein 1 (Homo sapiens) (UniProt Q99828); assay: Validation qHTS for Identification of Calcium Integrin Binding protein 1 (CIB1) Competitor (AID 1508618)
Method in brief: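 Fluorescence polarization with 1 uM CIB1-GST and 100 nM FITC-alphaIIb peptide in HEPES pH 7.4, NaCl, 5 mM CaCl2, Tween20. Compounds at up to 114 uM final, preincubated with protein 15 min; read after 15 min more at RT.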

[11] = target: Calcium and integrin-binding protein 1 (Homo sapiens) (UniProt Q99828); assay: Primary qHTS for Identification of Calcium Integrin Binding Protein 1 (CIB1) Competitor (AID 1508620);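 note: GST tagged CIB1 binding a fluorescein labelled alphaIIb integrin peptide tracer; top concentration of the series differs between compounds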
Method in brief: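 CIB1-GST (1 uM final) and compound incubated 15 min at room temperature before adding FITC-alphaIIb peptide tracer (100 nM final). Competition for binding read by fluorescence polarization (ex 480, em 540) after another 15 min at room temperature.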

Measured: Potency

Sequence of Single-stranded DNA cytosine deaminase (Homo sapiens) (Q9GZX7 whole entry, looked up): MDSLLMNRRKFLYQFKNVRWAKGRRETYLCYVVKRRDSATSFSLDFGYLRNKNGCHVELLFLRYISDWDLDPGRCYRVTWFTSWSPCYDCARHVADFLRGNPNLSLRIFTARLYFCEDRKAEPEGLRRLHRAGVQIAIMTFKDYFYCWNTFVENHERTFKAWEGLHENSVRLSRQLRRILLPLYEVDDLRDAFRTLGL
Sequence of Calcium and integrin-binding protein 1 (Homo sapiens) (Q99828 whole entry, looked up): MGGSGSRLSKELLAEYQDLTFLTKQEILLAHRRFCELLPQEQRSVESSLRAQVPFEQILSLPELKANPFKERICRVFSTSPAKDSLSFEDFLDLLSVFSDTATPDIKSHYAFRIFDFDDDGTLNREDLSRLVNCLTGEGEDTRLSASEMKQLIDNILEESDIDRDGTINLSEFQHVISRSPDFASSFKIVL
Sequence of Protein phosphatase 1D (Homo sapiens) (O15297 whole entry, looked up): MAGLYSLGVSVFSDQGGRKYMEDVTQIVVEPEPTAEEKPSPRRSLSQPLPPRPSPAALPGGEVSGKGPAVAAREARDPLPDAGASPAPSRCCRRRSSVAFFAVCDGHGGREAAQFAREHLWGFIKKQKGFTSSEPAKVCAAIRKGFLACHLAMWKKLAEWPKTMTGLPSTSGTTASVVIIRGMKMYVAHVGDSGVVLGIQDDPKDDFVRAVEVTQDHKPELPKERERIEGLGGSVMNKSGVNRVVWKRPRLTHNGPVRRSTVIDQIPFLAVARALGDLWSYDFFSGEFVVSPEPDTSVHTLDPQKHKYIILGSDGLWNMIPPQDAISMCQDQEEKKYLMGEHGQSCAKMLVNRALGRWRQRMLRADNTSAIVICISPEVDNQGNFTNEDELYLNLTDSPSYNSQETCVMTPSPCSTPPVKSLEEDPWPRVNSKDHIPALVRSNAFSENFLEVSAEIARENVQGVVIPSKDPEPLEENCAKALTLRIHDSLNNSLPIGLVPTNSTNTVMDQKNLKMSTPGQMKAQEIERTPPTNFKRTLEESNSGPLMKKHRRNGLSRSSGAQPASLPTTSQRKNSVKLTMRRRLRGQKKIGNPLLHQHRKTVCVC

CC(C(=O)O)c1cccc(C(=O)c2ccccc2)c1 (stereo unspecified)
inactive: [1] | [2] | [3] | [4] | [5] | [6] | [7] | [8] | [9]

CC[N+](CC)(CC)CCOc1cccc(OCC[N+](CC)(CC)CC)c1OCC[N+](CC)(CC)CC
inactive: [1] | [2] | [3] | [4] | [5] | [6] | [7] | [8] | [9]

COc1ccccc1N1CCN(CC(O)COc2cccc3ccccc23)CC1 (stereo unspecified)
inactive: [1] | [2] | [3] | [4] | [5] | [6] | [7] | [8] | [9] | [10] | [11]

Cc1cc(C(C)(C)C)cc(C)c1CC1=NCCN1
inactive: [1] | [2] | [3] | [4] | [5] | [6] | [7] | [8] | [9] | [10] | [11]

CN(C)CCOC(c1ccccc1)c1ccccc1
inactive: [1] | [2] | [3] | [4] | [5] | [6] | [7] | [8] | [9] | [10] | [11]

CCC1(C)CC(=O)NC1=O (stereo unspecified)
inactive: [1] | [2] | [3] | [4] | [5] | [6] | [7] | [8] | [9] | [10] | [11]

CN(C)c1nc(N(C)C)nc(N(C)C)n1
inactive: [1] | [2] | [3] | [4] | [5] | [6] | [7] | [8] | [9] | [10] | [11]

COc1ccccc1OCC(O)CN1CCN(CC(=O)Nc2c(C)cccc2C)CC1 (stereo unspecified)
inactive: [1] | [2] | [3] | [4] | [5] | [6] | [7] | [8] | [9] | [10] | [11]

Cn1ccc2cc3c(cc21)CCN3C(=O)Nc1cccnc1
inactive: [1] | [2] | [3] | [4] | [5] | [6] | [7] | [8] | [9] | [10] | [11]

CCCNCC(O)COc1ccccc1C(=O)CCc1ccccc1 (stereo unspecified)
inactive: [1] | [2] | [3] | [4] | [5] | [6] | [7] | [8] | [9] | [10] | [11]

NCCS(=O)(=O)O
inactive: [1] | [2] | [3] | [4] | [5] | [6] | [7] | [8] | [9] | [10] | [11]

CN(C)CCCN1c2ccccc2CCc2ccc(Cl)cc21
inactive: [1] | [2] | [3] | [4] | [5] | [6] | [7] | [8] | [9]

Cc1cnc(C(=O)NCCc2ccc(S(=O)(=O)NC(=O)NC3CCCCC3)cc2)cn1
inactive: [1] | [2] | [3] | [4] | [5] | [6] | [7] | [8] | [9]

Cn1cnc2c1c(=O)[nH]c(=O)n2C
inactive: [1] | [2] | [3] | [4] | [5] | [6] | [7] | [8] | [9] | [10] | [11]

CCOC(=O)c1ncn2c1CN(C)C(=O)c1cc(F)ccc1-2
inactive: [1] | [2] | [3] | [4] | [5] | [6] | [7] | [8] | [9] | [10] | [11]

Clc1ccc2nsnc2c1NC1=NCCN1
inactive: [1] | [2] | [3] | [4] | [5] | [6] | [7] | [8] | [9]

CC(C)NCC(O)COc1ccc(CCOCC2CC2)cc1 (stereo unspecified)
inactive: [1] | [2] | [3] | [4] | [5] | [6] | [7] | [8] | [9] | [10] | [11]

CC(C)(Oc1ccc(C2CC2(Cl)Cl)cc1)C(=O)O (stereo unspecified)
inactive: [1] | [2] | [3] | [4] | [5] | [6] | [7] | [8] | [9] | [10] | [11]

CC(C)NCC(O)c1ccc(O)c(O)c1 (stereo unspecified)
inactive: [1] | [2] | [3] | [4] | [5] | [6] | [7] | [8] | [9] | [10] | [11]

NC12CC3CC(CC(C3)C1)C2
inactive: [1] | [2] | [3] | [4] | [5] | [6] | [7] | [8] | [9] | [10] | [11]

O=C1N(c2ccccc2)c2ccccc2C1(Cc1ccncc1)Cc1ccncc1
inactive: [1] | [2] | [3] | [4] | [5] | [6] | [7] | [8] | [9] | [10] | [11]
